Hits are enriched below; roughly 3.1% of the tested compounds scored in any of these assays.
Tb PFK inh: T. brucei PFK enzyme inhibition; Potency, µM (doses to about 57.5 µM), for inactives: top-dose activity, negative = inhibition, actives largely listed as inhibitors; T. brucei PFK, ADP-Glo luminescence; 330,000 tested, 0.17% active; O15648;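 further: 0% = uninhibited 1x PFK enzyme wells and -100% = no-enzyme wells; nearly all actives have a fitted effect of over 60% in size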
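ADP-Glo luminescence quantified ADP after 45 min at room temperature, with 1.25 nM T. brucei PFK, 0.1 mM ATP and 0.5 mM fructose-6-phosphate in pH 8.0 TEA buffer. qHTS titrations up to 57 µM; curves classified by quality.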
S-ASM inh: human S-ASM enzyme inhibition; 340,000 tested, 0.006% active; Potency, µM (titrated, usually from 57.5 µM), for the others: top-dose activity change, negative = inhibition, most hits filed as inhibitors; placental ASM, HMU-PC fluorogenic substrate, 60 min; P17405
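Fluorogenic HMU-PC substrate (9 uM final) is turned over by placental ASM in 60 min at 37 C after a 10 min compound preincubation. Reaction ended by alkaline stop (pH 10), with fluorescence read at 386/447 nm.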
Pin1 inhibitor: human Pin1 inhibition; AID 504891; Pin1 FP peptide displacement, HiFluor488, 10 min; Potency, µM (series often up to 115 µM), inactives show at the highest dose activity, negative = inhibition, actives largely listed as inhibitors; 390,000 tested, 0.009% active; active means well fitted inhibition curve with a large enough effect in the polarisation, with a control signal flat, not every such curve was filed as active; inconclusive means small, poorly fitted or top-dose-only effect, or effect the other way, or a change in a side signal; inactive means no such curve, though single readings can be large or run the other way; the % refers to the polarisation; further: on the % scale 0 is the no-effect control and ±100 the full control effect
VDR inhibitor: blocks the human vitamin D receptor; 400,000 tested, 0.93% active; VDR-SRC2-3 peptide fluorescence polarization, 2 h; P11473; AID 504847; Potency, µM, for the others: max response, negative = inhibition, most hits filed as inhibitors; further: on the % scale 0 is the no-effect control and ±100 the full control effect
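Compounds are added to VDR with labelled SRC2-3 coactivator peptide and held 2 h at room temperature. Inhibition of the VDR–peptide interaction is then read as a change in fluorescence polarization.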
PLK1 PBD inh: blocks phosphopeptide binding to human PLK1 polo-box domain | Plk1 PBD binding of FITC phosphopeptide, fluorescence polarization | Potency, µM, for the others: max response, negative = inhibition, most hits filed as inhibitors | 360,000 tested, 2.8% active | AID 720504; further: series mostly up to about 57 µM; on the % scale 0 is the no-effect control and ±100 the full control effect; nearly all actives have a fitted effect of over 65% in size
Target sequence (P53350 whole entry, looked up, the tested form may be a part): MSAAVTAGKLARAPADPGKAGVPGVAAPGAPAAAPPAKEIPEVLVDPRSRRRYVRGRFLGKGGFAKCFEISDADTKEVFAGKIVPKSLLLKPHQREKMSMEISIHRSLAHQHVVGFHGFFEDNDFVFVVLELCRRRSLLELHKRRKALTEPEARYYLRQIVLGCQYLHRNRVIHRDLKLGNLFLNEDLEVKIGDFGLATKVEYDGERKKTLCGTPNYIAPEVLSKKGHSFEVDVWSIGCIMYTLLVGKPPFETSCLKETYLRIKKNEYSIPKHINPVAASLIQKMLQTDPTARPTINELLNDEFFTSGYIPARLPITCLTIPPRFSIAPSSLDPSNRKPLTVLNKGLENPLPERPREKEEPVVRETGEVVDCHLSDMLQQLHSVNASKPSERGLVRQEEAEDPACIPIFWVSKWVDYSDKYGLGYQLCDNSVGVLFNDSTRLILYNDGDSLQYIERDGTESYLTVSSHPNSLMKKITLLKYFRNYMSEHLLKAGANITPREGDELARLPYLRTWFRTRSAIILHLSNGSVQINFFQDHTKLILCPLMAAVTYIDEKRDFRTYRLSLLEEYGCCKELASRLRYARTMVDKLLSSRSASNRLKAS
TDP1 inh: blocks human tyrosyl-DNA phosphodiesterase 1. Q9NUW8. 350,000 tested, 0.28% active. Potency, µM (highest dose often 130 µM), inactives show at the top dose activity change, negative = inhibition, actives largely listed as inhibitors. recombinant TDP1, AlphaScreen DNA substrate cleavage. AID 485290; further: on the % scale 0 is the no-effect control and ±100 the full control effect; nearly all actives have a fitted effect of over 40% in size
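Recombinant human Tdp1 (E. coli-expressed, 1 nM final) preincubated with compounds 15 min at room temperature, then 5'-biotin/3'-phosphotyrosine-FITC DNA substrate (15 nM final) added for 5 min. AlphaScreen beads (10 ug/ml final) added 10 min; cleavage lowers signal.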
* = called active by the depositor; i = inactive; u = inconclusive; x = no result given; ! = a repeat was not active; [ ] = dose if it differs, or a comment. Unless noted, the call rests on the fitted dose curve; in most records, active means well fitted curve in the direction sought with a large enough effect; inconclusive means small, poorly fitted or top-dose-only effect, or another doubt; inactive means no such curve, though single readings can be large; an effect the other way counts as inactive or inconclusive. Potency means the concentration at half of the fitted maximal effect.

SMILES	Tb PFK inh	S-ASM inh	Pin1 inhibitor	VDR inhibitor	PLK1 PBD inh	TDP1 inh
O=C1NO[C@@H]2CN[C@@H](C(=O)O)[C@H]12	x	x	x	x	x	4%
CC(C)c1ccc(N2C(=O)NC(=O)/C(=C\C=C\c3ccco3)C2=O)cc1	-17%	-12%	u	37%	u	2%
CC1=C(O)C(=O)C=C2C1=CC=C1[C@]2(C)CC[C@@]2(C)C3C[C@](C)(C(=O)O)CC[C@@]3(C)CC[C@@]12C (some centres undefined)	x	x	x	3.5µM*	x	12%
Cc1ccc(N2C(=O)NC(=O)/C(=C/c3cnc(-c4ccccc4)nc3)C2=O)cc1C	0%	-3%	u	32µM*	4.2µM*	0%
COc1ccccc1N1C(=O)NC(=O)/C(=C\c2cnn(-c3ccccc3)c2)C1=O	4%	0%	-4%	u	3.4µM*	-5%
O=C(CCl)Nc1nccs1	-4%	-3%	-13%	17%	-9%	6%
CC(C)c1ccc(N=Nc2c(O)[nH]c(=O)[nH]c2=O)cc1	1%	-4%	52%	0%	-1%	x
CCC(Oc1ccc(Cl)cc1)C(=O)OC1CC2CCC(C1)N2C (centres undefined)	x	x	x	0%	x	7%
COc1ccc(CCNC(=O)c2c(N)n(CCN3CCOCC3)c3nc4ccccc4nc23)cc1OC	0%	i	5%	-4%	3%	2%
CC(C)c1ccc(N2C(=O)NC(=O)/C(=C\c3cnc(-c4ccccc4)nc3)C2=O)cc1	-4%	3%	u	-22%	21µM*	-8%
COc1cccc(N2C(=O)NC(=O)/C(=C/c3ccc4c(c3)Cc3ccccc3-4)C2=O)c1	0%	-4%	8%	u	3.4µM*	-14%
Nc1c(C(=O)NCCCc2ccccc2)c2nc3ccccc3nc2n1Cc1cccs1	-5%	i	20%	79µM*	-11%	x
O=C(O)c1cc(O)c(O)c(O)c1	x	x	x	50µM*!	x	u
C=CC[C@]1(O)CC[C@H]2[C@@H]3CCC4=CC(=O)CCC4=C3C=C[C@@]21C	x	x	x	u	x	6%
Cn1cc(/C=C(\C(=O)O)C(C(=O)O)=C2CCCCC2)c2ccccc21	3%	7%	-22%	u	15µM*	0%
CC[C@@]1(O)C(=O)OCc2c1cc1n(c2=O)Cc2cc3c(O)cccc3nc2-1	x	x	x	10%	x	u
O=C(c1ccc(CNS(=O)(=O)c2ccccc2)cc1)N1CCC2(CC1)OCCO2	3%	3%	0%	-21%	21µM*	-3%
O=C1C2C3CCC(O3)C2C(=O)N1c1cccc(F)c1 (centres undefined)	x	7%	2%	8%	6%	x
COc1ccc(/C=C2/C(=O)NC(=O)N(c3ccccc3)C2=O)cc1CN1C(=O)c2ccccc2C1=O	1%	-3%	15%	79µM*	6µM*	x
CN1C(=O)C(=Cc2cccnc2)C(=O)N(C)C1=O	-5%	4%	5%	u	17µM*	-1%
O=C1NC(=O)N(Cc2ccc(F)cc2)C(=O)/C1=C\c1ccc(N2CCCC2)cc1	-2%	-4%	u	79µM*	1.5µM*	5%
CN1CC[C@@]2(CCCN(C(=O)c3ccncc3)C2)C1	x	x	x	3%	x	x
C/C(=C(/CCOC(=O)C(C)C)SS/C(CCOC(=O)C(C)C)=C(\C)N(C=O)Cc1cnc(C)nc1N)N(C=O)Cc1cnc(C)nc1N	x	x	x	16µM*	x	x
CCCCCCCCCCCCCCCCOC[C@@H](COP(=O)([O-])OCC[N+](C)(C)C)OC(C)=O	x	x	x	-6%	x	4%
CC(C)COc1ccc(Cc2c(O)[nH]c(=S)[nH]c2=O)cc1	-4%	-2%	4%	-23%	27µM*	x
SMILES	Tb PFK inh	S-ASM inh	Pin1 inhibitor	VDR inhibitor	PLK1 PBD inh	TDP1 inh
O=C(O)c1ccccc1SSc1ccccc1C(=O)O	14%	1%	-24%	u	12µM*	x
CCCN1CCO[C@@H]2c3cc(O)ccc3OC[C@@H]21	x	x	x	2%	x	3%[56.1 µM]
COc1ccc(OC(=O)N(C)C[C@H]2OCc3cnnn3CCCC(=O)N([C@@H](C)CO)C[C@H]2C)cc1	x	x	x	x	-7%	x
COc1ccc2c3c([nH]c2c1)C(C)=NCC3	4%	9%	10%	-10%	1%	9%
CCOc1ccc(N2C(=O)NC(=O)/C(=C\c3ccc(N4CCOCC4)cc3C)C2=O)cc1	-28%	2%	16%	u	6.7µM*	2%
COC(=O)[C@]1(C)CC[C@@]2(C)CC[C@@]3(C)C4=CCc5c(cc(O)c(O)c5C)[C@]4(C)CC[C@@]3(C)C2C1 (some centres undefined)	x	x	x	28µM*	x	-9%
C[C@@H](N)Cn1ccc2cc(F)c(Cl)cc21	x	x	x	-2%	x	5%
CCCCCN1C(=O)c2ccccc2[C@@]2(C(=O)OCC)Cc3cc(OC)ccc3[C@@H]12	x	x	x	x	5.3µM*	x
O=c1[nH]c(O)c(/C=C2\C=Nc3ccc(OCc4ccccc4)cc32)c(=O)[nH]1	-2%	-14%	u	-29%	24µM*	x
O[C@@H]1CCCC[C@@H]1N1CCC(c2ccccc2)CC1	x	x	x	6%	x	1%
Cc1c(Cc2ccccc2)c(=O)oc2cc(OCc3ccc(C(=O)O)cc3)ccc12	5%	61%	u	1%	21µM*	7%
CC(C)CN1CCCC2(CCN(C(=O)Oc3ccccc3)CC2)C1	x	x	x	-16%	x	x
CC[C@]12CCCN3CCC4(c5ccccc5NC4C(C(=O)O)C1)C32 (some centres undefined)	x	x	x	-15%	x	11%
CCS(=O)(=O)Nc1ccc(C2=NN(C(=O)c3ccco3)C(c3ccc(Cl)o3)C2)cc1 (centres undefined)	1%	-3%	13%	u	-13%	1%
Clc1ccc(C2=CCC[C@H]3CC[C@@H]2N3)cn1	x	x	x	u	x	9%[56.1 µM]
O[C@@H](Cc1ccncc1)C(Cl)(Cl)Cl	x	x	x	5%	x	13%[56.1 µM]
C#Cc1cccc2c1c(C(=O)c1ccc(Cn3c(C)nc4cnccc43)c(F)c1)cn2C(=O)N(C)C	x	x	x	7%	x	11%
CN1C(CC(=O)c2ccccc2)CCCC1CC(O)c1ccccc1 (centres undefined)	2%	-1%	0%	89µM*!	-12%	5%[56.1 µM]
Cc1ccc2nc(C)n(-c3ccc(F)cc3)c(=O)c2c1	4%	-1%	0%	-17%	21µM*	7%
O=c1[nH]c(=S)[nH]c(O)c1CN1CCCCC1	7%	-10%	-4%	-11%	-10%	3%
O=[N+]([O-])c1cc([N+](=O)[O-])c2ccccc2c1	x	x	x	x	x	20%
O=C(O)c1cc(Oc2ccc([N+](=O)[O-])cc2)cc(Oc2ccc([N+](=O)[O-])cc2)c1	x	x	x	45µM*	x	10%
CN(C)c1ccc(/C=C2\C(=O)NC(=O)N(CCc3ccc(F)cc3)C2=O)cc1	-5%	-1%	50%	40µM*	1.1µM*	-2%

From PubChem
